{
  "source": "PubChem BioAssay AID1209",
  "about": "(Sanford-Burnham Center for Chemical Genomics, 2008)",
  "note": "Screen size: about 190,000 compounds; about 810 (0.43%) were called active. What follows is part of a selection rich in actives, with near analogues and random picks from the rest. A number with no mark means an inactive call. Cut-off read from the data, not from the text of the source: active = inhibition above about 50%; inactive = the rest.",
  "data": [
    {"target": "Mannose-6-phosphate isomerase (Homo sapiens) (UniProt P34949)", "sequence (P34949 whole entry, looked up)": "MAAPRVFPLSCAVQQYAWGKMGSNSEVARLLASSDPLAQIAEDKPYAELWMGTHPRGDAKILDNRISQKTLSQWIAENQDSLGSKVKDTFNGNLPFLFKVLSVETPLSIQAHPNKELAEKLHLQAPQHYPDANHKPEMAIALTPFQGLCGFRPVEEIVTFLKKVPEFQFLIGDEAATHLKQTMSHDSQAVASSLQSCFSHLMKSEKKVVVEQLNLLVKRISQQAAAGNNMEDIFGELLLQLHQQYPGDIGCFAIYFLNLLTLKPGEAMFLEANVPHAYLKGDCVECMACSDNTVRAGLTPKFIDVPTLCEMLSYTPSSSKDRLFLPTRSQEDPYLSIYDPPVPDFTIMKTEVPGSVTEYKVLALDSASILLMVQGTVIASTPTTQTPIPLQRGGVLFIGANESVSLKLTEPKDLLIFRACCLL", "assay": "inhibitors of human PMI, primary screen, biochemical, fluorescence intensity, coupled assay (AID 1209);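 note: plate controls were DMSO vehicle for no effect and wells lacking substrate for full effect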", "details": "purified PMI enzyme, at 20 µM, stronger effect = higher value", "values": [
      {"smiles": "CC1(c2ccc([N+](=O)[O-])cc2)CC(C)(C)N(C(=O)c2ccccc2)c2ccccc21", "note": "(configuration not stated)", "inhibition": "15.2%"},
      {"smiles": "C=CC[n+]1c(/C=C2\\C=Cc3cc(C)ccc3N2CC)ccc2ccccc21", "inhibition": "16.7%"},
      {"smiles": "S=C(c1ccc(-c2ccc(Cl)cc2)o1)N1CCCCC1", "inhibition": "9.1%"},
      {"smiles": "N#Cc1cnn2ccc(-c3ccc4c(c3)CCC4)nc12", "inhibition": "0.4%"},
      {"smiles": "COc1cc2c(cc1OC)C1(Nc3c-2c(Cc2ccccc2)nn3-c2ccccc2)C(=O)Nc2ccccc21", "note": "(configuration not stated)", "inhibition": "9.3%"},
      {"smiles": "CS(=O)(=O)N1CCN(c2ccc(NC(=O)CSc3nnc(-c4ccco4)o3)cc2)CC1", "inhibition": "-8.2%"},
      {"smiles": "CCN(CC)c1cc(NCCO)c([N+](=O)[O-])c2nonc12", "inhibition": "37.9%"},
      {"smiles": "C=CCn1c(NC(=O)c2ccc(Br)o2)c(C(=O)OCC)sc1=S", "inhibition": "50.7% (active)"},
      {"smiles": "COc1ccc(N2CSC3=C(C#N)C(c4cc(OC)ccc4OC)CC(=O)N3C2)c(OC)c1", "note": "(configuration not stated)", "inhibition": "53.4% (active)"},
      {"smiles": "COc1ccc(S(=O)(=O)NCC(=O)N(CC(=O)NC(C)(C)C)Cc2cccs2)cc1", "inhibition": "110% (active)"},
      {"smiles": "CCOC(=O)c1ccc(N/C(=N\\S(=O)(=O)c2ccccc2C)c2ccccc2)cc1", "inhibition": "10.9%"},
      {"smiles": "CCOc1ccc(-c2nnc(-c3ccccc3)o2)cc1", "inhibition": "-0.3%"},
      {"smiles": "CC(OC(=O)C1=COCCO1)C(=O)Nc1cc(S(=O)(=O)N2CCCCC2)ccc1Cl", "note": "(configuration not stated)", "inhibition": "-6.3%"},
      {"smiles": "O=C(CSc1ncn[nH]1)Nc1ccc(Br)cc1F", "inhibition": "6%"},
      {"smiles": "O=C(NCCc1ccccc1)c1ccccc1NC(=O)C1CC=CCC1C(=O)O", "note": "(configuration not stated)", "inhibition": "5.2%"},
      {"smiles": "Cc1ccc(NC(=O)C2=C(O)c3sccc3N(C)S2(=O)=O)cc1", "inhibition": "1.9%"},
      {"smiles": "Cc1cc(NC(=O)C(C)C)ncc1NC(=O)c1ccccn1", "inhibition": "0.2%"},
      {"smiles": "N#CCc1c(C#N)c(N)nc(N2CCN(c3ccc(F)cc3)CC2)c1C#N", "inhibition": "2.2%"},
      {"smiles": "CCC(=O)Nc1ccccc1-c1nnn(CC(=O)N2c3ccccc3CC2C)n1", "note": "(configuration not stated)", "inhibition": "13%"},
      {"smiles": "Cc1cc(=O)n2ccsc2n1", "inhibition": "7.1%"},
      {"smiles": "CCOC(=O)c1cnc(/N=C/N(C)C)s1", "inhibition": "2.3%"},
      {"smiles": "Oc1c(CN2CCCCC2)cc(COCc2ccccc2)c2cccnc12", "inhibition": "46.6%"},
      {"smiles": "Cc1ccc(CC2CC(=O)N(C(Cc3ccccc3)C(=O)O)C2=O)cc1", "note": "(configuration not stated)", "inhibition": "0.9%"},
      {"smiles": "O=c1sc2ccccc2c(=O)n1Cc1ccccc1F", "inhibition": "89.5% (active)"},
      {"smiles": "Oc1ccc2ccccc2c1/C=N/Nc1nnc(-c2ncc[nH]2)c2ccccc12", "inhibition": "-2.3%"},
      {"smiles": "N#CC1=C2SCN(Cc3ccco3)CN2C(=O)CC1c1c(F)cccc1Cl", "note": "(configuration not stated)", "inhibition": "-3.1%"},
      {"smiles": "O=C(Nc1cccn(Cc2cccc(F)c2)c1=O)NC1CCCCC1", "inhibition": "14.9%"},
      {"smiles": "CCCc1cc(C(=O)Cc2ccc(C(=O)OCC)o2)c(O)cc1O", "inhibition": "-21.9%"},
      {"smiles": "CCOC(=O)c1sc(=S)n(-c2cc(F)ccc2F)c1N", "inhibition": "37.9%"},
      {"smiles": "COc1cc(C(=O)N/N=C/c2ccc(OC)c(CN3CCN(c4ccc(F)cc4)CC3)c2)ccc1O", "inhibition": "22.3%"},
      {"smiles": "O=c1c(-c2ccccc2)c(O)nc2ccccn12", "inhibition": "4.9%"},
      {"smiles": "CC1=CC(=Nc2c(C)n(C)n(-c3ccccc3)c2=O)C=C(C)C1=O", "inhibition": "83.8% (active)"},
      {"smiles": "Cc1ccc(-n2nc3cc(C)c(N)cc3n2)cc1", "inhibition": "75.3% (active)"},
      {"smiles": "Cc1ccc(S(=O)(=O)NCC(=O)N2CCCC2)cc1", "inhibition": "-10.6%"},
      {"smiles": "CC(C)=C1SC(N2CCN(c3ccc(Cl)cc3)CC2)=NC1=O", "inhibition": "0.9%"},
      {"smiles": "COc1ccc(C(=O)OCC[N+]2(C)CCCCC2)cc1", "inhibition": "4.5%"},
      {"smiles": "COC(=O)c1ccc2c(c1)C(C)(C)C(/C=C/c1ccc(OC)c(OC)c1OC)=[N+]2C", "inhibition": "91.8% (active)"},
      {"smiles": "Cc1ccc(C2CC(C(F)(F)F)n3ncc(C(=O)NCc4ccco4)c3N2)cc1", "note": "(configuration not stated)", "inhibition": "108% (active)"},
      {"smiles": "COc1ccc(NC(=S)Nc2cccc3cnccc23)cc1", "inhibition": "64.2% (active)"},
      {"smiles": "CC(C)OCCCNC(=S)Nc1ccc2nc3n(c(=O)c2c1)CCCCC3", "inhibition": "-2.7%"},
      {"smiles": "C[C@@H]1CN=C2N(CCNC(=O)CCC3CCCCC3)[C@H](Cc3ccc(O)cc3)CN21", "inhibition": "85.3% (active)"},
      {"smiles": "CCC1Oc2ccc(C)cc2N(CC(=O)NCc2ccco2)C1=O", "note": "(configuration not stated)", "inhibition": "6.6%"},
      {"smiles": "CC(=O)Nc1ccc(N(C(=O)Cn2nnc3ccccc32)C(C(=O)NC2CCCC2)c2ccc(O)c(O)c2)cc1", "note": "(configuration not stated)", "inhibition": "61.2% (active)"},
      {"smiles": "COc1ccc(N2C(=O)CN(Cc3cc(OC)c(OC)c(OC)c3)C2=S)cc1", "inhibition": "-2.4%"},
      {"smiles": "O=C(CSc1nc2c(sc3ccccc32)c(=O)n1Cc1ccccc1)NCC1CCCO1", "note": "(configuration not stated)", "inhibition": "15.3%"},
      {"smiles": "COc1ccc(-c2nc(SC(CC(=O)NCCN3CCOCC3)c3cccs3)n[nH]2)cc1", "note": "(configuration not stated)", "inhibition": "2.7%"},
      {"smiles": "Cc1n[nH]c(=S)n1/N=C/c1ccc(OCc2ccc(Cl)cc2)cc1", "inhibition": "-6.8%"},
      {"smiles": "NC(=O)c1c(-c2cccs2)csc1N", "inhibition": "34.2%"},
      {"smiles": "COc1ccc(S(=O)(=O)NN=C2CCCCC2)cc1", "inhibition": "-30.4%"},
      {"smiles": "O=c1c(-c2ccc(O)cc2)coc2cc(OC3OC(CO)C(O)C(O)C3O)ccc12", "note": "(configuration not stated)", "inhibition": "-7.2%"},
      {"smiles": "CCOC(=O)c1cnc(SCC(=O)NCc2cccs2)nc1N", "inhibition": "-5.5%"},
      {"smiles": "Fc1ccc(N=c2ssnc2Cl)c(F)c1", "inhibition": "80.9% (active)"},
      {"smiles": "C[C@H]1CC[C@H]2C(=O)N3[C@H](c4cccc(N5CCCC5=O)c4)[C@@H](C)CC[C@H]3C(=O)N2[C@@H]1c1cccc(N2CCCC2=O)c1", "inhibition": "-17.4%"},
      {"smiles": "CCC(O)c1c(-c2ccccc2)nn(C)c1Cl", "note": "(configuration not stated)", "inhibition": "1.3%"},
      {"smiles": "O=C(CSC1=Nc2ccccc2C2CC=NN12)Nc1ccc(F)cc1Cl", "note": "(configuration not stated)", "inhibition": "12.3%"},
      {"smiles": "Cc1cc(=O)c(C(=O)O)cn1Nc1ccc(F)cc1", "inhibition": "-5.7%"},
      {"smiles": "Cc1ccc(NC(=O)c2sc(=S)n(-c3cc(C)ccc3F)c2N)cc1", "inhibition": "1.4%"},
      {"smiles": "COc1ccc(-n2nc([N+](=O)[O-])c(=NCCc3ccccc3)n2O)cc1", "inhibition": "10%"},
      {"smiles": "O=C(O)C1OC(Oc2c(-c3ccc(O)c(O)c3)oc3cc(O)cc(O)c3c2=O)C(O)C(O)C1O", "note": "(configuration not stated)", "inhibition": "23.4%"},
      {"smiles": "O=C(CC(SCCO)c1ccc(F)cc1)c1ccco1", "note": "(configuration not stated)", "inhibition": "4.8%"},
      {"smiles": "Nc1c(NC2CCCCC2)c2ccccc2oc1=O", "inhibition": "9.2%"},
      {"smiles": "O=C(/C=C/c1ccccc1)Nc1cccc(C(=O)O)c1", "inhibition": "8.9%"}
    ]}
  ]
}
